Bioassay records (PubChem)
NPR2 activator = GC-B (human) receptor activation | P20594 | HEK293-GC-B cells, CNP EC30, cGMP TR-FRET; 0% at EC30 CNP, 100% saturating CNP | activation, % at 10 µM | actives 0.11% (n = 370,000) | AID 1920062;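 active means activation at 10 µM reaching about 35% in either raw or pattern-adjusted values, limit read from the data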
Efflux pump inh = blocks antifungal efflux pumps in multiplex yeast assay. inhibition, % at 10 µM. S. cerevisiae Candida pump triplex, Nile Red efflux. actives 0.44% (n = 330,000). AID 485275;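 active means plate passing quality check with inhibition over a set limit, or well fluorescence over plate mean plus 4 SD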;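 further: Nile Red retained in pooled yeast measured as flow cytometry median fluorescence; higher means more Nile Red kept so more efflux inhibition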
GC-A act = GC-A (human) enzyme activation; P16066; HEK293 GC-A cells, cGMP TR-FRET, EC30 ANP; 0% at EC30 ANP, 100% saturating ANP; activation, % at 10 µM; actives 0.14% (n = 370,000); AID 1671463; in the data active means activation above about 40%
Rce1 inh = inhibitors of yeast Ras-converting enzyme; actives 0.27% (n = 290,000); yeast membranes, quenched prenylated peptide cleavage fluorescence; calls only; Q03530; AID 2563;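 active means fall in fluorescence gain of 50% or more versus controls, with final raw signal at or below 3038400; inconclusive means same 50% fall but final raw signal above 3038400; inactive means fall in fluorescence gain under 50%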
NSD2 inh = inhibitors of human histone methyltransferase NSD2; O96028; NSD2 peptide methylation, AlphaScreen, 120 min; inhibition, % at 12.5 µM; actives 0.54% (n = 310,000); AID 743445; in the data active means inhibition above about 50%
V-ATPase pHluor = alters yeast V-ATPase proton transport | S. cerevisiae, pHLuorin cytosolic pH fluorescence | AID 504577 | actives 0.37% (n = 350,000) | response, % at 10 µM; in the data active means response mostly above about 7.3%, no sharp cut-off; inactive means mostly below about 5.4%; further: actives read high
Large screens that a line does not name were inactive. An excerpt weighted towards active compounds, which were near 1.6% of everything screened.

CC1=CC2=NC(=O)CC(C)(C(=O)N(CC(=O)NC3CCCC3)Cc3ccccc3)N2C=C1 (stereo not given)	Rce1 inh active
CC(=O)Nc1cc(C(=O)OCC(=O)c2ccc(C)cc2)ccc1C	none (no result: NSD2 inh)
O=C(CSc1nnc(COc2ccc(Cl)cc2)n1Cc1ccco1)Nc1ccc2c(c1)OCO2	none (no result: Efflux pump inh, Rce1 inh, V-ATPase pHluor)
NCCC(=O)NCCc1cnc[nH]1	V-ATPase pHluor 23 (no result: Rce1 inh, NSD2 inh)
COc1ccc(OC)c(NC(=O)c2ccccc2N(Cc2ccccc2)C(=O)C(C)Cl)c1 (stereo not given)	none (no result: Efflux pump inh, Rce1 inh, V-ATPase pHluor)
Cn1c(N)c(C(=O)Nc2cccc(Cl)c2)c(=O)n(C)c1=O	GC-A act 47
O=C(c1ccc(F)cc1Cl)N1CCC(Oc2cccnc2)CC1	none (no result: Efflux pump inh, Rce1 inh, NSD2 inh, V-ATPase pHluor)
O=C(/C=C/c1ccc(Cl)c([N+](=O)[O-])c1)Nc1ccc(NC(=O)c2ccco2)cc1	none (no result: Efflux pump inh)
CCOC(=O)CN1C(=O)/C(=C/c2cccc(Br)c2)Oc2ccccc21	none
C=CCN1CCCC1CNC(=O)c1cc2[nH]nnc2cc1OC (stereo not given)	V-ATPase pHluor 15.1 (no result: Rce1 inh, NSD2 inh)
CCOc1ccc(-n2ccnc(SCC(=O)NC3CCCC3)c2=O)cc1	Rce1 inh active
COC(=O)C[C@@H]1CC[C@H]2[C@@H](COc3ccc(NC(=O)c4ccc(Cl)cc4)cc3C(=O)N2C)O1	none (no result: Efflux pump inh, Rce1 inh, NSD2 inh, V-ATPase pHluor)
COc1cc2c(cc1OC)C(C)N(C(=O)c1cccs1)CC2 (stereo not given)	none
CCOC(=O)c1c(C)oc2ccc(O)c(CN(C)C)c12	none
COc1ccccc1NC(=S)N1CCN(C/C=C/c2ccccc2)CC1	none
C#CCN1CC(N(C)CCOC(=O)c2cccs2)CS1(=O)=O (stereo not given)	none (no result: Efflux pump inh, Rce1 inh, NSD2 inh, V-ATPase pHluor)
C/C(=N\NC(=O)c1ccc(Cl)cc1)c1cccs1	V-ATPase pHluor 12 (no result: Efflux pump inh)
CCCCNS(=O)(=O)/C=C/c1ccccc1CNC(=O)OC(C)(C)C	none (no result: Efflux pump inh, Rce1 inh, NSD2 inh, V-ATPase pHluor)
COC(=O)C1=CNC=C(C(=O)OC)C1c1cccc2ccccc12	Rce1 inh active
CCOC(=O)c1sc2nc(C3CC3)cc(-c3ccc(F)cc3)c2c1N	Rce1 inh active
CCOC(=O)c1c(NC(=O)COc2ccccc2F)sc2c1CC(C)(C)NC2(C)C	Rce1 inh active (no result: NSD2 inh)
O=C(NCc1cccnc1)c1cccc(S(=O)(=O)N2CCCC2)c1	none
CC(C)=CCC[C@@]1(C(=O)O)[C@H]2CC=C(CO)[C@@H]1CC/C(C)=C/CC/C(C)=C/C2	none (no result: Efflux pump inh, Rce1 inh, NSD2 inh, V-ATPase pHluor)
Cn1c(=O)c2[nH]c(SCC(=O)NCCc3ccc(F)cc3)nc2n(C)c1=O	none (no result: Efflux pump inh, Rce1 inh, V-ATPase pHluor)
Cc1[nH]c(-c2ccc3c(c2)OCO3)nc1C(=O)O	none (no result: NSD2 inh)
COc1cc(-c2cc(NC=O)c3ncc(-c4ccccc4)n3c2)cc(OC)c1OC	NPR2 activator 35 (no result: Efflux pump inh, Rce1 inh, V-ATPase pHluor)
CCCCOCCCNC(=O)C[C@H]1C[C@@]2(C(=O)OC)C(=C[C@H](C(C)C)O[C@@H]2C2CC2)N(CCc2ccc(OC)c(OC)c2)C1=O	none (no result: Efflux pump inh, Rce1 inh, NSD2 inh, V-ATPase pHluor)
CC(C)Oc1ccc(S(=O)(=O)N2CCOCC2)cc1NC(=O)CC1CC2CCC1C2 (stereo not given)	none (no result: Efflux pump inh, Rce1 inh, V-ATPase pHluor)
CC(C)CNS(=O)(=O)c1ccccc1C(=O)N1CCCCC1	none
CC(C)(C)c1csc(NC(=O)c2ccccc2O)n1	none
COC(=O)c1ccc(Cn2nnc3c(=O)[nH]c(C4CCN(S(=O)(=O)c5ccc(F)cc5)CC4)nc32)cc1	none
COc1ccc(CC(=O)Nc2sc3c(c2C#N)CC(C)(C)NC3(C)C)cc1OC	NPR2 activator 37
O=C(CN1C(=O)/C(=C\c2cccc(Br)c2)Oc2ccccc21)NCC1CCCO1 (stereo not given)	Rce1 inh active
Cc1ccc(NC(=O)OC2CCC23CCCCC3)cc1 (stereo not given)	none (no result: Efflux pump inh, Rce1 inh, NSD2 inh, V-ATPase pHluor)
CCCCCCCCSC1=CC(=O)C(OC)=C(OC)C1=O	GC-A act 45 (no result: Efflux pump inh, Rce1 inh)
Cc1cccc(C(=O)N2CCC(=O)N([C@H](COCc3cccc(C(F)(F)F)c3)Cc3ccccc3)CC2)c1	none (no result: Efflux pump inh, Rce1 inh, NSD2 inh, V-ATPase pHluor)
Oc1cc(O)cc(C=Cc2ccc(O)c(O)c2)c1	NSD2 inh 90 (no result: Efflux pump inh, Rce1 inh, V-ATPase pHluor)
O=Cc1coc2c(ccc3ccccc32)c1=O	Efflux pump inh 1.9 (no result: NPR2 activator, GC-A act, NSD2 inh, V-ATPase pHluor)
Cc1ccc(-n2c(SCC(=O)Nc3ccc(OCc4ccccc4)cc3)nnc2-c2cnccn2)cc1	none (no result: Efflux pump inh, Rce1 inh, V-ATPase pHluor)
Cn1c(=O)c2cc(NC(=O)Cc3cccnc3)ccc2n1-c1ccc2ccccc2c1	NPR2 activator 68, GC-A act 47 (no result: Efflux pump inh, Rce1 inh, V-ATPase pHluor)
O=C(N/N=C/c1ccc(-c2ccc([N+](=O)[O-])cc2)o1)C(O)c1ccccc1 (stereo not given)	NPR2 activator 40, GC-A act 42
COc1ccc(OC)c(Cc2nnc(CCC(=O)N3CCN(C4CCCC4)CC3)o2)c1	Rce1 inh active
COC(=O)c1sc(-c2ccc(Cl)cc2)cc1NC(=O)/C=C/C(=O)O	GC-A act 46.6
CC(=O)Nc1nnc(CCS(=O)(=O)c2ccc(C)cc2)s1	V-ATPase pHluor 22.9 (no result: NSD2 inh)
Oc1ccc(C=Nc2ccccc2-c2nc3ccccc3[nH]2)cc1	NPR2 activator 44.9
Clc1ccc2c(NCCNC3CCCCC3)ccnc2c1	none (no result: Efflux pump inh, Rce1 inh, NSD2 inh)
CCOC(=O)C1CCCN(C(=O)c2cc3nc(-c4ccc5c(c4)OCO5)cc(C(F)(F)F)n3n2)C1 (stereo not given)	NPR2 activator 36.5
N#C/C(=C(/O)c1cccs1)c1nnc2n1CCCCC2	none
N=C1CCC(=N)c2c1c(O)c1ccccc1c2O	NSD2 inh 66 (no result: NPR2 activator, GC-A act)
O=C(Nc1cc(S(=O)(=O)N2CCCCC2)ccc1Cl)c1ccccc1NS(=O)(=O)c1ccc(F)cc1	Rce1 inh active
O=C(NCc1cccs1)c1ccc(Cl)c(S(=O)(=O)N2CCOCC2)c1	none (no result: Efflux pump inh, Rce1 inh, V-ATPase pHluor)
Cc1cc(C)c(C)c(S(=O)(=O)ON2C(=O)c3ccccc3C2=O)c1C	NPR2 activator 47.0, GC-A act 41.7 (no result: Rce1 inh)
Cc1ccccc1Nc1nc(N)nc(CSc2nnnn2-c2ccccc2)n1	V-ATPase pHluor 13.1
Cn1c2ccccc2c2cc(/C=N/NC(=O)c3ccc(O)cc3O)ccc21	none (no result: NPR2 activator, GC-A act, NSD2 inh)
Cc1ccc(-c2cc(C(=O)NN=Cc3ccc(-c4ccccc4)cc3)[nH]n2)cc1	none (no result: Efflux pump inh, Rce1 inh, V-ATPase pHluor)
CC(=O)c1sc(-c2ccc(Cl)cc2)nc1C	none (no result: NPR2 activator, GC-A act)
Cc1ccc(CN2CCCCC(NC(=O)Nc3ccccc3)C2=O)cc1 (stereo not given)	none (no result: Efflux pump inh, Rce1 inh, NSD2 inh, V-ATPase pHluor)
COc1ccc(C(CNC(=O)COc2cc(C)c(Cl)c(C)c2)N2CCCCC2)cc1 (stereo not given)	Rce1 inh active
CC(=O)Oc1ccc2c(c1)c(C(C)=O)c(C)n2C	V-ATPase pHluor 18.4 (no result: NSD2 inh)
Nc1scc2c(C(=O)N/N=C/c3ccc(Cl)cc3)nn(-c3ccccc3)c(=O)c12	NSD2 inh 73
Oc1ccc(/C=N\Nc2cc(N3CCOCC3)nc(N3CCOCC3)n2)c(O)c1	NSD2 inh 152.9
COc1ccc(-n2c(COc3ccc(Cl)cc3)nnc2SCC(=O)c2ccc(-c3ccccc3)cc2)cc1	none (no result: Efflux pump inh, Rce1 inh, V-ATPase pHluor)
CCc1cc[n+](C2=C([O-])c3ccccc3C(=O)/C2=N\S(=O)(=O)c2cccs2)cc1	NSD2 inh 82.5
